Ten compounds from PubChem BioAssay (EPA / NIEHS) can be followed below.

Assay [1] can be described thus: ATG_TCF_b_cat_CIS: Attagene CIS-FACTORIAL HepG2 Assay for human T-Cell-Factor with beta-catenin (TCF/b-cat) (AID 2282965). The following applies: HepG2 TCF/beta-catenin cis-reporter transcription, actives raise or lower the signal. Put shortly: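 HepG2 cells transiently transfected with multiple cis-promoter-regulated reporter transcription units, so endogenous transcription factor activity is measured. Reporter mRNA read 24 hours after dosing by RT-PCR, fluorescent labelling and capillary electrophoresis; bidirectional fitting against DMSO.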

Assay [2] in a line: ATG_TAL_CIS: Attagene CIS-FACTORIAL HepG2 Assay for human TAL Basal Promoter (AID 2282966).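 Further: background control endpoint measuring basal TAL promoter reporter mRNA not a specific factor.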 The following applies: HepG2 Attagene cis-factorial TAL promoter reporter; actives raise or lower the signal. Put shortly: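 RT-PCR plus capillary electrophoresis quantifies reporter mRNA induction in transiently transfected HepG2 cells after 24 h chemical treatment. DMSO serves as negative control and baseline for bidirectional fitting.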

The nature of assay [3]: ATG_TGFb_CIS: Attagene CIS-FACTORIAL HepG2 Assay for human Transforming Growth Factor (TGF) (AID 2282967). The following applies: HepG2 Attagene CIS TGFb reporter, mRNA transcription; actives raise or lower the signal. In a few lines:
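Transient MRTU transfection of HepG2 (FuGene 6). Dose 24 h. TriZol RNA, oligo(dT) RT, PCR, 6-FAM primer extension, HpaI cut, CE. Bidirectional fit, DMSO = baseline.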

Assay [4] in a line: ATG_VDRE_CIS: Attagene CIS-FACTORIAL HepG2 Assay for human Vitamin D Receptor Element (VDRE) (AID 2282968). The following applies: HepG2 VDRE cis-reporter transcription, actives raise or lower the signal. In a few lines:
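RT-PCR/CE readout of reporter mRNA; HepG2, transient transfection, 24 h dosing; DMSO baseline; bidirectional analysis.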

The target in assay [5] is X-box-binding protein 1 (Homo sapiens) (UniProt P17861). Briefly: ATG_Xbp1_CIS: Attagene CIS-FACTORIAL HepG2 Assay for human X-box Binding Protein 1 (XBP1) (AID 2282972). The following applies: HepG2 XBP1 cis-element reporter, Attagene multiplex; actives raise or lower the signal. Put shortly:
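Fluorescence-labelled cDNA fragments from reporter transcripts, separated by capillary electrophoresis, give the signal. Source: HepG2 cells transfected with promoter-driven reporter units, harvested 24 h post-dose. DMSO served as reference for bidirectional curve fitting.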

Assay [6] in a line: ATG_M_19_TRANS: Attagene TRANS-FACTORIAL HepG2 Assay for M19 Transcription Factor (Internal Marker) (AID 2282974; active means hit-call score of the fitted dose curve at least 0.9, where 1 is the maximum). The following applies: HepG2 Attagene TRANS-FACTORIAL M19 internal marker reporter. Put shortly: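 Multiplexed TRANS format: HepG2 liver cells bearing transient GAL4-UAS reporter units, chemical treatment 24 h, reporter transcripts quantified by RT-PCR plus capillary electrophoresis. DMSO defines baseline.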

Assay [7] in a line: ATG_GAL4_TRANS: Attagene TRANS-FACTORIAL HepG2 Assay for GAL4 (Internal Marker) (AID 2282976; active means hit-call score of the fitted dose curve at least 0.9, where 1 is the maximum). The following applies: HepG2 Attagene TRANS GAL4 internal marker reporter. Put shortly: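 In transfected human HepG2 liver cells dosed 24 h, GAL4 reporter mRNA serves as a baseline marker. Detection by RT-PCR with fluorescent capillary electrophoresis, activity fitted upward relative to DMSO.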

Assay [8] has as its target Glucocorticoid receptor (Homo sapiens) (UniProt P04150). As to the kind of experiment: ATG_GR_TRANS: Attagene TRANS-FACTORIAL HepG2 Assay for human Glucocorticoid Receptor (GR) (AID 2282978; active means hit-call score of the fitted dose curve at least 0.9, where 1 is the maximum;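 further: activators score as hits since higher reporter transcript over DMSO is fitted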). The following applies: HepG2 Attagene TRANS GR reporter, mRNA transcription. In a few lines: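 Transiently transfected HepG2 cells express chimeric NR-GAL4 proteins acting on GAL4-UAS reporter units. Compounds are applied for 24 h. mRNA induction over DMSO is measured by capillary electrophoresis.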

The target of assay [9] is Bile acid receptor (Homo sapiens) (UniProt Q96RI1). As to the kind of experiment: ATG_FXR_TRANS: Attagene TRANS-FACTORIAL HepG2 Assay for Farnesoid X Receptor (FXR) (AID 2282979; active means hit-call score of the fitted dose curve at least 0.9, where 1 is the maximum;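 further: hits raise reporter mRNA above DMSO so AC50 marks FXR activation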). The following applies: HepG2 Attagene TRANS FXR-GAL4 reporter transcription. In a few lines:
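Reporter transcripts from transfected HepG2 cells were measured 24 h after dosing, using RT-PCR with capillary electrophoresis of 6-FAM-labelled fragments. The read-out reflects activity of exogenous FXR-Gal4 chimera on GAL4-UAS units, with induction relative to DMSO.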

For assay [10], the target named is Oxysterols receptor LXR-alpha (Homo sapiens) (UniProt Q13133). As to the kind of experiment: ATG_LXRa_TRANS: Attagene TRANS-FACTORIAL HepG2 Assay for human Liver X Receptor alpha (LXRa) (AID 2282980; active means hit-call score of the fitted dose curve at least 0.9, where 1 is the maximum). The following applies: HepG2 Attagene TRANS reporter, LXRa transactivation. Put shortly:
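Chemical-induced reporter mRNA measured by RT-PCR with fluorescent labelling and capillary electrophoresis after 24 h dosing of transiently transfected HepG2 cells expressing exogenous NR-Gal4 chimeras; increases scored against DMSO baseline.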

Assay [11] in a line: ATG_M_06_TRANS: Attagene TRANS-FACTORIAL HepG2 Assay for M06 Transcription Factor (Internal Marker) (AID 2282983; active means hit-call score of the fitted dose curve at least 0.9, where 1 is the maximum). The following applies: HepG2 Attagene TRANS M06 internal marker reporter. In a few lines: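 Cells: HepG2, transient multi-reporter transfection. Exposure: 24 h. Detection: RT-PCR, 6-FAM labelling, HpaI digestion (2 h, 37 °C), capillary electrophoresis. Baseline: DMSO.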

Assay [12] in a line: ATG_M_32_TRANS: Attagene TRANS-FACTORIAL HepG2 Assay for M32 Transcription Factor (Internal Marker) (AID 2282984; active means hit-call score of the fitted dose curve at least 0.9, where 1 is the maximum;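 further: transcript level of a background control reporter unit measured by RT-PCR and capillary electrophoresis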). The following applies: HepG2 Attagene TRANS M32 internal marker reporter. Put shortly:
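Human hepatoma HepG2, transient MRTU transfection, 24 h treatment. RNA → RT-PCR → fluorescent primer extension → HpaI digest (2 h, 37 C) → CE. Positive-direction fit vs DMSO.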

Assay [13] has as its target Nuclear receptor subfamily 4 group A member 2 (Homo sapiens) (UniProt P43354). Briefly: ATG_NURR1_TRANS: Attagene TRANS-FACTORIAL HepG2 Assay for human Nuclear Receptor Related Protein 1 (NURR1) (AID 2282985; active means hit-call score of the fitted dose curve at least 0.9, where 1 is the maximum). The following applies: HepG2 Attagene TRANS reporter, mRNA readout. Put shortly:
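After 24 h chemical dosing, total RNA from transiently transfected HepG2 cells was reverse-transcribed and reporter cDNA PCR-amplified, FAM-labelled and analysed by capillary electrophoresis. Activity fitted in positive direction, DMSO as negative control.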

Assay [14] concerns the target Transcriptional activator Myb (Homo sapiens) (UniProt P10242). As to the kind of experiment: ATG_Myb_CIS: Attagene CIS-FACTORIAL HepG2 Assay for human Myeloblastosis (Myb) Proto-Oncogene Transcription Factor (AID 2282986). The following applies: HepG2 Attagene CIS-FACTORIAL Myb reporter transcription; actives raise or lower the signal. In a few lines: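 Using HepG2 liver cells bearing transiently transfected cis-promoter reporter constructs, the assay measures induction or loss of reporter mRNA after 24 hours of dosing. Detection used fluorescently labeled RT-PCR products separated by capillary electrophoresis.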

Assay [15] addresses Estrogen-related receptor gamma (Homo sapiens) (UniProt P62508). As to the kind of experiment: ATG_ERRg_TRANS: Attagene TRANS-FACTORIAL HepG2 Assay for human Estrogen-Related Receptor gamma (ERRg) (AID 2282977; active means hit-call score of the fitted dose curve at least 0.9, where 1 is the maximum;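 further: hits increase reporter signal over DMSO so potencies reflect activators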). The following applies: HepG2 Attagene TRANS reporter, ERRg transactivation. In a few lines: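 HepG2 cells transiently transfected with multiplexed GAL4-UAS reporter units driven by chimeric NR-Gal4 proteins; 24 h exposure. Reporter mRNA quantified by RT-PCR, fluorescent labelling, HpaI digestion and capillary electrophoresis; gain of signal vs DMSO.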

In assay [16] the target is Hepatocyte nuclear factor 4-alpha (Homo sapiens) (UniProt P41235). Briefly: ATG_HNF4a_TRANS: Attagene TRANS-FACTORIAL HepG2 Assay for human Hepatocyte Nuclear Factor 4 alpha (HNF4a) (AID 2282982; active means hit-call score of the fitted dose curve at least 0.9, where 1 is the maximum). The following applies: HepG2 HNF4a transactivation reporter, mRNA readout. In a few lines:
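Cells used were human HepG2, transiently carrying GAL4-UAS reporter units read out against exogenous NR-GAL4 chimeras. Reporter transcript levels after 24 h dosing were quantified by fluorescent RT-PCR and capillary electrophoresis.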

Assay [17] concerns the target Oxysterols receptor LXR-beta (Homo sapiens) (UniProt P55055). Briefly: ATG_LXRb_TRANS: Attagene TRANS-FACTORIAL HepG2 Assay for human Liver X Receptor beta (LXRb) (AID 2282981; active means hit-call score of the fitted dose curve at least 0.9, where 1 is the maximum). The following applies: HepG2 Attagene TRANS GAL4-LXRb reporter, mRNA. Put shortly:
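In this TRANS format, exogenous chimeric NR-Gal4 protein activity, not endogenous factors, drives reporter expression in transfected human HepG2 cells. Exposure lasted 24 h; reporter mRNA was read by fluorescent capillary electrophoresis.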

Assay [18] concerns the target Steroid hormone receptor ERR1 (Homo sapiens) (UniProt P11474). Briefly: ATG_ERRa_TRANS: Attagene TRANS-FACTORIAL HepG2 Assay for human Estrogen-Related Receptor alpha (ERRa) (AID 2282971; active means hit-call score of the fitted dose curve at least 0.9, where 1 is the maximum). The following applies: HepG2 Attagene TRANS reporter, ERRa transactivation. In a few lines:
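Reporter transcripts from ERRa-Gal4 chimera activity measured in transiently transfected human HepG2 cells 24 hours after dosing, using RT-PCR with 6-FAM primer extension, HpaI digestion and capillary electrophoresis; DMSO is baseline.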

Results filed as inconclusive are left out. Activity calls are given as the source filed them. How the source made its calls, unless noted: active means hit-call score of the fitted dose curve at least 0.9, where 1 is the maximum; inactive means score below 0.9.

Sequence of Hepatocyte nuclear factor 4-alpha (Homo sapiens) (P41235 whole entry, looked up, the tested form may be a part): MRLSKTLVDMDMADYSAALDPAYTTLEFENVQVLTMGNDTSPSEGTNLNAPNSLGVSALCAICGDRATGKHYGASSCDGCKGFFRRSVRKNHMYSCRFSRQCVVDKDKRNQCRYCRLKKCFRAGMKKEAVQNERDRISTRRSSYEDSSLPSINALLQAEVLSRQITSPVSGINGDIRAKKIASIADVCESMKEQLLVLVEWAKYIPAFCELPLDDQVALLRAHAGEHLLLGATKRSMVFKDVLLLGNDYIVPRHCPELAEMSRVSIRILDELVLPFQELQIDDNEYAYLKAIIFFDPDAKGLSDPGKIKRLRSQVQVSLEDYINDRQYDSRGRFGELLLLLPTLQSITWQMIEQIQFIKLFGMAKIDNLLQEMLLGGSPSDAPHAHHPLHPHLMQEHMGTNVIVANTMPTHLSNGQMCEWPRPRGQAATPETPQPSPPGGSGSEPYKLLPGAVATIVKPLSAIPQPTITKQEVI
Sequence of X-box-binding protein 1 (Homo sapiens) (P17861 whole entry, looked up, the tested form may be a part): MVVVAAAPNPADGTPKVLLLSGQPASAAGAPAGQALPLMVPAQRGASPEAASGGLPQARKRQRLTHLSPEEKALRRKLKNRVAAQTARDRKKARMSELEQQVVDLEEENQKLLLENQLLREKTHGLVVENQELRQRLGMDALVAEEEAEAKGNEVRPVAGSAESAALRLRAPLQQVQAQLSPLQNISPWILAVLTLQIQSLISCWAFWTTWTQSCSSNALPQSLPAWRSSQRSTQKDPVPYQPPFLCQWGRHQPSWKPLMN
Sequence of Estrogen-related receptor gamma (Homo sapiens) (P62508 whole entry, looked up, the tested form may be a part): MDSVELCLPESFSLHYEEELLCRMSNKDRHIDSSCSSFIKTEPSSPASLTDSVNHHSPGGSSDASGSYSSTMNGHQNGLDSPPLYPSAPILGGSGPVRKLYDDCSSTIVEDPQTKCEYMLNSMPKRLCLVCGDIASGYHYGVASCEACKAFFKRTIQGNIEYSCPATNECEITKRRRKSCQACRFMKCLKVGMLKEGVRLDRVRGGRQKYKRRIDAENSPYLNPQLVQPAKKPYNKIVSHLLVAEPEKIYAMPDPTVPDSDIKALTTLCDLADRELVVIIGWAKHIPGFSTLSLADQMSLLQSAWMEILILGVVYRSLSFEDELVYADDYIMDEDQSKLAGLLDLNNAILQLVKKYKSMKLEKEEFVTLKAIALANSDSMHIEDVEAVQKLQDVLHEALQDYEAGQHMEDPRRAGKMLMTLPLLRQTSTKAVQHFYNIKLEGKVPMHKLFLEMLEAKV
Sequence of Glucocorticoid receptor (Homo sapiens) (P04150 whole entry, looked up, the tested form may be a part): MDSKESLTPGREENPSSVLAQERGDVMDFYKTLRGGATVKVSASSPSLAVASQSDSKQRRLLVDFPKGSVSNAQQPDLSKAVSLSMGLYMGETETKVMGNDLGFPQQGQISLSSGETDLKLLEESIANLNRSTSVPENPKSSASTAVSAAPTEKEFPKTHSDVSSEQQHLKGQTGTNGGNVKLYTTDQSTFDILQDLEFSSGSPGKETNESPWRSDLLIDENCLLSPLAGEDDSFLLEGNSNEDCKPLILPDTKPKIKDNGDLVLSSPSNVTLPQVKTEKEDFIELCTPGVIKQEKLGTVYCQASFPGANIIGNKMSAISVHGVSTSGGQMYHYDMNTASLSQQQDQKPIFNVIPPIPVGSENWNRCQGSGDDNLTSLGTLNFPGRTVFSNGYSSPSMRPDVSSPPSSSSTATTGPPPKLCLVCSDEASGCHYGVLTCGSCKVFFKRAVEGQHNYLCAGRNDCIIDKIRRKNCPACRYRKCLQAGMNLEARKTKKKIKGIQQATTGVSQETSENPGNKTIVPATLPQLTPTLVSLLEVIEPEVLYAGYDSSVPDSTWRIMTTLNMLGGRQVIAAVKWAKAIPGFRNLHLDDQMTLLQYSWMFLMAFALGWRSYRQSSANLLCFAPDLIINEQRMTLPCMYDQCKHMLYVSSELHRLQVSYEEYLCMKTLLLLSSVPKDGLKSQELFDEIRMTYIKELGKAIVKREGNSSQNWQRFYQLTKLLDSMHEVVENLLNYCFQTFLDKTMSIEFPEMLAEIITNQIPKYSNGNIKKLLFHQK
Sequence of Nuclear receptor subfamily 4 group A member 2 (Homo sapiens) (P43354 whole entry, looked up): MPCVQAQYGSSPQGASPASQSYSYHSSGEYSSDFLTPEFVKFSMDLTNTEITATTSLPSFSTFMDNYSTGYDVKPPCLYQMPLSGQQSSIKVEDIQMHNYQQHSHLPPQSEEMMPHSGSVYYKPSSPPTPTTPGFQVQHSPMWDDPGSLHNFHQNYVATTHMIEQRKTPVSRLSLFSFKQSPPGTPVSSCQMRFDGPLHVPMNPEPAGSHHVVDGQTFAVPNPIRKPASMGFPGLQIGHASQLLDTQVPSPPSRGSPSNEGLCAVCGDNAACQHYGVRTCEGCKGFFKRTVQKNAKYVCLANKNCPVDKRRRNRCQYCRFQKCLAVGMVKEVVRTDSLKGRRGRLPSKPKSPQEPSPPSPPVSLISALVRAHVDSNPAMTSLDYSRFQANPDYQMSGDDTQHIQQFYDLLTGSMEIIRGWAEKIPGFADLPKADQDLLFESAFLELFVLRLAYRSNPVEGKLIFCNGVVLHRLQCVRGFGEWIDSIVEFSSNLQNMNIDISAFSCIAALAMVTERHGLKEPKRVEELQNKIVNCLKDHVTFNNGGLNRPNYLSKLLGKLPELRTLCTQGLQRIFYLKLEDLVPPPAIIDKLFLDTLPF
Sequence of Oxysterols receptor LXR-alpha (Homo sapiens) (Q13133 whole entry, looked up, the tested form may be a part): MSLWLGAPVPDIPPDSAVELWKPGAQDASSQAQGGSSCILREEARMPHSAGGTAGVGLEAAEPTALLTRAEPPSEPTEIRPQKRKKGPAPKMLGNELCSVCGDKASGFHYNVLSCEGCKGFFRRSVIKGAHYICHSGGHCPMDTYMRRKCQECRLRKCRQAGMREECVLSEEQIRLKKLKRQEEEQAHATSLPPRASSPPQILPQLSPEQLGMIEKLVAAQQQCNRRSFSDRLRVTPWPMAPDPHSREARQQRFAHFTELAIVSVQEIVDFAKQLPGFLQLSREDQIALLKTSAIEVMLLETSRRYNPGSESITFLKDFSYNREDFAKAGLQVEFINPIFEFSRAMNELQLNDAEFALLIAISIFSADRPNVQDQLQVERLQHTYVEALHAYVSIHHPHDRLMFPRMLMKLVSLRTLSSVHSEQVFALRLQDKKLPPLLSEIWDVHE
Sequence of Transcriptional activator Myb (Homo sapiens) (P10242 whole entry, looked up): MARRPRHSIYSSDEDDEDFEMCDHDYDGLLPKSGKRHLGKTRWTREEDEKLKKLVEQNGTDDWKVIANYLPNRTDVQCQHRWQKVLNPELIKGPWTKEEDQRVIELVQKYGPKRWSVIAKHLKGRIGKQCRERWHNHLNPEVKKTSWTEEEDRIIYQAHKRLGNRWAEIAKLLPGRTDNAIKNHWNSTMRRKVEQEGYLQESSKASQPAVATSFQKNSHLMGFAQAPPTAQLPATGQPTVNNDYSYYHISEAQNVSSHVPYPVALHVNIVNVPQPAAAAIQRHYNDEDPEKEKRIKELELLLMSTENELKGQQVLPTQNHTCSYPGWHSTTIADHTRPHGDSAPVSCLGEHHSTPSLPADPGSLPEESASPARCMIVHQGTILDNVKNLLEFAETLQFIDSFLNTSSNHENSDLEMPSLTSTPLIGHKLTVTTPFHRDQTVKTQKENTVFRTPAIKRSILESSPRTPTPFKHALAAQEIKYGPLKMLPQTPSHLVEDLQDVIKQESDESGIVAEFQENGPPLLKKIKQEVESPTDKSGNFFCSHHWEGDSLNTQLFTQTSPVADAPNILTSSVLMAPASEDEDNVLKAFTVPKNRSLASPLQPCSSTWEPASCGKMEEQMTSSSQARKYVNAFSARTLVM
Sequence of Oxysterols receptor LXR-beta (Homo sapiens) (P55055 whole entry, looked up, the tested form may be a part): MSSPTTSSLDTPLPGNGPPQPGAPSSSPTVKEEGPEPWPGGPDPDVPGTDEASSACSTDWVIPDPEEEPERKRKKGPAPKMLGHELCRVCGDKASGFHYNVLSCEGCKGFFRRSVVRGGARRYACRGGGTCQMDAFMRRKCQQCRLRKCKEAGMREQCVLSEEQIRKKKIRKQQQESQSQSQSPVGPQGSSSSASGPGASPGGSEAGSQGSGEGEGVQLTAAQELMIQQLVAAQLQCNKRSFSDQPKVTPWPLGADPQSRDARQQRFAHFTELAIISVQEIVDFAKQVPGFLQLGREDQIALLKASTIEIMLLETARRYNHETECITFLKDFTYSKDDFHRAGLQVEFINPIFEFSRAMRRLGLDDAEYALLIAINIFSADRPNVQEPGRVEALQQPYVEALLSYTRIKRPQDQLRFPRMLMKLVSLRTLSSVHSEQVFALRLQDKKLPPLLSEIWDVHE
Sequence of Bile acid receptor (Homo sapiens) (Q96RI1 whole entry, looked up, the tested form may be a part): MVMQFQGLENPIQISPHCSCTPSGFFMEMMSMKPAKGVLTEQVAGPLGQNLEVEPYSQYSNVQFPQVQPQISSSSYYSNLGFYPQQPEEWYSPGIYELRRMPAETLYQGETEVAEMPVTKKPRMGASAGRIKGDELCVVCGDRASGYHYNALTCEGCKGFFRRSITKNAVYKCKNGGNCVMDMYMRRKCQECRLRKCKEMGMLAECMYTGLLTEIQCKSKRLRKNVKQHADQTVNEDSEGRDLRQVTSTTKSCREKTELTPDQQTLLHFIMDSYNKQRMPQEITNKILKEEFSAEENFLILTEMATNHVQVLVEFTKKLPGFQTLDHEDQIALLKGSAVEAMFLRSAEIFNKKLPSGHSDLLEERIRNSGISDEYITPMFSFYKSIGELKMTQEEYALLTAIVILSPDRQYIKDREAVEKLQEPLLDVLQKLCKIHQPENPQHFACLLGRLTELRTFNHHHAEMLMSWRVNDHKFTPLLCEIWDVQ

Usually AC50 stands for the concentration at which the activity in the assay is half-maximal. For the compound `CCCCCC(=O)O[C@]1(C(C)=O)CC[C@H]2[C@@H]3CCC4=CC(=O)CC[C@]4(C)[C@H]3CC[C@@]21C`, the compound was called inactive in [1], in assay [3], in [5], in [6], in assay [7] and in assay [9]. Further, the result in [10], in [11], in [12] and in assay [14] was inactive. Besides, the AC50 was 13.4 µM (active) in assay [2], 61.2 µM (active) in assay [4], 0.476 µM (active) in [8] and 8.77 µM (active) in assay [13].
Consider `C=C(C)C(=O)OCCOCCOC(=O)C(=C)C`, for which the result in assay [1], in assay [2], in assay [3], in assay [4], in assay [5] and in [6] was inactive. Besides, the outcome in [7], in assay [15], in assay [11], in assay [12] and in [14] was inactive.
Consider `ClCCOCCOCCCl`, for which the result in assay [1], in [2], in [3], in assay [4], in [5] and in assay [7] was inactive. The call in assay [15], in assay [16], in [13] and in assay [14] was inactive.
In the case of `O=S(=O)(O)CCCN1CCOCC1`, the compound was classed as inactive in assay [1], in [2], in [3], in [4], in assay [5] and in assay [7]. Besides, the call in assay [10], in assay [16], in assay [11], in [13] and in [14] was inactive.
In the case of `OCC=Cc1ccccc1`, the compound was called inactive in [1], in assay [2], in assay [3], in assay [4], in assay [5] and in assay [6]. In addition, the outcome in [10], in assay [17], in assay [16], in assay [13] and in assay [14] was inactive.
For `Cc1cccc(C)c1`, the result in assay [1], in assay [2], in assay [3], in [4], in [15] and in [8] was inactive. Besides, the compound was called inactive in assay [10], in [13] and in assay [14].
With `CCCCCCCCOC(C)=O`, the outcome in assay [1], in assay [2], in [3], in assay [4], in assay [5] and in assay [6] was inactive. In addition, the compound was classed as inactive in assay [10], in assay [17], in [16], in assay [11], in assay [13] and in assay [14].
For the compound `CCO[Si](CC)(OCC)OCC`, the values for the AC50 in assay [1] and in assay [3] were 173 µM (active) and 160 µM (active), respectively. For the same compound, the outcome in assay [2], in assay [4], in [5], in [7], in assay [16] and in assay [11] was inactive. For the same compound, the outcome in [14] was inactive.
Turning to `CCCCOC(=O)C(C)OC(=O)CCC` (configuration not stated), the compound was classed as inactive in assay [1], in assay [2], in assay [3], in assay [4], in assay [18] and in assay [5]. Also, the call in [7], in assay [8], in [16], in [11] and in assay [14] was inactive.
For `Cc1ccncc1`, the call in assay [1], in assay [2], in assay [3], in assay [4], in [5] and in assay [6] was inactive. In addition, the result in assay [7], in [11] and in [14] was inactive.
